Sampled rows, rich in hits. Any-hit rate of the full collection: about 21%.
CHX counter = Cycloheximide Counterscreen for Small Molecule Inhibitors of Shiga Toxin | cell reporter, cycloheximide protein synthesis inhibition counterscreen | max response, % | actives 12% (n = 300,000); in the data active = max response mostly above about 13%, no sharp cut-off; inactive = mostly below about 14%; note: read at 38.3 µM for the half of the compounds with a filed dose; 0% is about no effect
Pf growth 48h = Primary qHTS for delayed death inhibitors of the malarial parasite plastid, 48 hour incubation; P. falciparum luciferase growth in erythrocytes, 48 h; Potency, µM (series often up to 28.7 µM), for the others: at the highest dose activity change, negative = inhibition, actives largely listed as inhibitors; actives 5.9% (n = 310,000); AID 504832, 2011; note: potency is the fitted concentration of half-maximal effect; % is set by controls: 0 for no effect and ±100 for the full control effect
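Luciferase-expressing parasites in RBCs, 2% Hct / 0.1% parasitemia final; RPMI 1640 + 0.5% Albumax; 37 C, 5% CO2, one generation; luminescence read-out, lower signal = inhibition.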
HCV inhibitor = qHTS Assay for Inhibitors of Hepatitis C Virus (HCV); actives 3.4% (n = 340,000); Potency, µM (top dose mostly 41.8 µM), without a hit: top-dose activity change, negative = inhibition, hits mostly inhibitors; Huh7.5.1 HCVcc-Cre infection, luciferase reporter, 44 h; note: potency is the fitted concentration of half-maximal effect; % is set by controls: 0 for no effect and ±100 for the full control effect
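HCVcc-Cre virus at an moi near 0.5 was added right after compound to cells cultured 4 h from seeding (1,000 cells/well). Luciferase activity was determined 44 h later, 15 min after substrate addition at RT.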
Pf growth 96h = Primary qHTS for delayed death inhibitors of the malarial parasite plastid, 96 hour incubation; Potency, µM (series often up to 28.7 µM), inactives show at the top dose activity change, negative = inhibition, most hits filed as inhibitors; actives 6.9% (n = 320,000); P. falciparum luciferase reporter growth, 96 h; AID 504834, 2011; note: potency is the fitted concentration of half-maximal effect; % is set by controls: 0 for no effect and ±100 for the full control effect
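Plates of compound plus infected erythrocytes (2% hematocrit, 0.05% parasitemia final) incubate 96 hours, 37 C, 5% CO2. Detection reagent added; reduced luminescence from the parasites' luciferase reporter flags inhibition.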
HCMV inh = qHTS Assay for inhibitors of the human cytomegalovirus (HCMV). HFF cells, HCMV-luciferase reporter, 72 h; stronger effect = lower value. activity change, negative = inhibition, % at 57.5 µM. actives 4.5% (n = 410,000); in the data active = activity change below about -60%; inconclusive = no clear call, values can overlap the other calls; inactive = above about -39%; note: % is set by controls: 0 for no effect and ±100 for the full control effect
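Screen run at 2 compound doses on HFFs infected with reporter HCMV, MOI 1 PFU/cell. Luciferase activity from cell lysates at 72 h post infection gave inhibition relative to buffer-only and Salinomycin wells.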
Shiga inhibitor = A qHTS for Small Molecule Inhibitors of Shiga Toxin; Vero cells, Shiga toxin protein synthesis inhibition reporter; inhibition, % at 38.7 µM; actives 9.2% (n = 290,000); AID 2315, 2010; in the data active = inhibition mostly above about 28%, no sharp cut-off; inactive = mostly below about 43%; note: 0% is about no effect
Numbers without * were called inactive; [ ] = another dose, or the depositor's remark. Unless noted, calls come from the whole dose curve; as a rule, active = well fitted inhibition curve with a large enough effect; inconclusive = small, poorly fitted or top-dose-only effect, or another doubt; inactive = no such curve, though single readings can be large or run the other way.

How did Cc1ccc(C(=O)NCc2ccccn2)c(Cl)c1 do in these assays?
CHX counter: 30.9*; Pf growth 48h: 31.5%; HCV inhibitor: 14.1%; Pf growth 96h: 42.3%; HCMV inh: 61.1; Shiga inhibitor: 62.8*

How did COc1ccc(Br)c2c1-c1nc(NC(=O)c3cccc(C)c3)sc1C2 do in these assays?
HCMV inh: -0.4

Results for C/C(=N\NC(=O)C1CC1)c1ccc(OC(F)F)cc1 ?
CHX counter: 9.1; Pf growth 48h: inconclusive; HCV inhibitor: -8.6%; Pf growth 96h: inconclusive; HCMV inh: -20.5; Shiga inhibitor: 51.4*

Results for CCN(CC)C(NC(=O)c1ccccc1)C(=O)c1ccccc1 (stereo not drawn) ?
CHX counter: 54.6*; Pf growth 48h: 3.8%; HCV inhibitor: 12.7%; Pf growth 96h: 9.9%; HCMV inh: 29.7; Shiga inhibitor: 40.4

What do the screens show for `CN(C)C=Nc1ncc2c3ccccc3n(CCN(C)C)c2c1C#N`?
CHX counter: -5.4; Pf growth 48h: inconclusive; HCV inhibitor: -5.7%; Pf growth 96h: -97.5%; HCMV inh: -97.8*; Shiga inhibitor: -12.0

How did CC(C)OC(=O)NCCOC(=O)Nc1ccc(Cl)c(Cl)c1 do in these assays?
CHX counter: 5.7; Pf growth 48h: inconclusive; HCV inhibitor: inconclusive; Pf growth 96h: 52.6%; HCMV inh: 13.0; Shiga inhibitor: 11.0

How did CC1CCCCC12NC(=O)N(CC(=O)Nc1ccccc1N1CCOCC1)C2=O (stereo not drawn) do in these assays?
CHX counter: 5.5; Pf growth 48h: -6.2%; HCV inhibitor: 16.5%; Pf growth 96h: 15.6%[5.75 µM]; HCMV inh: -21.6; Shiga inhibitor: 11.1

What do the screens show for `O=C(CSc1ccc2ccccc2n1)NCCCN1CCCC1=O`?
HCV inhibitor: 16.2%; HCMV inh: 3.2

How did COC(=O)c1ccc(NC(=S)N2CCN(Cc3ccccc3Cl)CC2)cc1 do in these assays?
CHX counter: 1.5; Pf growth 48h: 1.3%; HCV inhibitor: -9.8%; Pf growth 96h: 28.3%; HCMV inh: 2.9; Shiga inhibitor: -14.0

How did CC1=NCCN1CCNC(=O)Nc1ccc(F)cc1 do in these assays?
CHX counter: -0.6; Pf growth 48h: 5.7%; HCV inhibitor: 11.6%; Pf growth 96h: 0.415µM*; HCMV inh: -8.7; Shiga inhibitor: -11.1

What do the screens show for `C/C(=N\OC(=O)c1c(-c2ccccc2Cl)noc1C)c1ccncc1`?
CHX counter: -4.8; Pf growth 48h: 30.7%; HCV inhibitor: -11.0%; Pf growth 96h: 23.0%; HCMV inh: -1.0; Shiga inhibitor: -3.5

What do the screens show for `Cc1cccc(NC(=O)CSc2nc3c([nH]c4ccccc43)c(=O)n2C)c1`?
CHX counter: -0.9; Pf growth 48h: 19.3%; HCV inhibitor: -13.8%; Pf growth 96h: inconclusive; HCMV inh: 33.5; Shiga inhibitor: 17.9

Results for Nc1c(C(=O)Nc2ccc(C(=O)O)cc2)sc2nc3c(cc12)CCCC3 ?
HCMV inh: 26.8

Results for O=C(c1ccccc1)N1CCc2cc(CNS(=O)(=O)c3ccc(Cl)s3)ccc21 ?
HCMV inh: -70.3*

Results for COc1ccc(N2CCN(C(=O)C3Cc4ccccc4CN3C(=O)c3ccccc3)CC2)cc1 (stereo not drawn) ?
CHX counter: 60.8*; Pf growth 48h: inconclusive; HCV inhibitor: -11.0%; Pf growth 96h: inconclusive; HCMV inh: 8.7; Shiga inhibitor: 70.9*

What do the screens show for `Cc1cc(C(C)(C)CC(C)(C)C)ccc1OCCOCC[N+](C)(C)Cc1ccccc1`?
Pf growth 48h: 1.65µM*; HCV inhibitor: 2.82µM*; Pf growth 96h: 0.465µM*; HCMV inh: -94.4*
